Measured values as given in PubChem BioAssay AID1159570 (Broad Institute, 2015).
Results with a measured potency or affinity are listed apart. The source made the active and inactive calls. No rule for the calls is given here.

Assay: growth inhibition of yeast DHODH-expressing 3D7 parasites – SYBR Green, dry powder samples, dose response (AID 1159570)
Details: P. falciparum 3D7-ScDHODH growth, SYBR Green fluorescence; series mostly up to 19.5 µM

outcome, inactive:
Cc1ccccc1-c1ccccc1[C@H]1[C@@H](C#N)N(C(=O)c2ccccc2)[C@@H]1CO, O=C(NC[C@@H]1CC[C@H]2[C@H](CN2Cc2cc(-c3ccccc3)on2)O1)c1ccc2c(c1)OCO2, C[C@@H]1CN([C@H](C)CO)C(=O)c2cccc(NC(=O)c3ccc(-c4nccs4)cc3)c2O[C@H]1CN(C)Cc1ccc(C(F)(F)F)cc1, COc1cccc(C#Cc2ccc([C@H]3[C@@H](CO)N(C(=O)c4ccccn4)[C@H]3C#N)cc2)c1, COc1ccc(S(=O)(=O)Nc2ccc3c(c2)CC(=O)N([C@@H](C)CO)C[C@H](C)[C@H](CN(C)S(=O)(=O)c2ccc(OC)cc2)O3)cc1
